Screening results as filed in PubChem.
An excerpt weighted towards active compounds, which were near 6.1% of everything screened.
D1 antag – human D1 dopamine receptor antagonism | HEK293 TREx D1 cells, calcium flux, dopamine EC80; hits give low values | activity change, negative = inhibition, % at 10 µM | 3.2% of 360,000 active; in the data active = activity change below about -30%
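Kinetic fluorescence of a calcium dye serves as the read-out. D1-expressing Hek293 Trex cells, induced overnight at 30 C, are exposed to compound for 180 s before an EC80 dopamine addition, then read 180 s further.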
ERG-DNA inh – inhibitors of human ERG Ets domain-DNA interaction; P11308; fluorescence polarization, His-ERG Ets domain / labelled DNA; Potency, µM (highest dose often 76.9 µM), usual class: inhibitors; 0.028% of 370,000 active; active = well fitted inhibition curve with a large enough effect in the polarisation, with a control signal flat; inconclusive = small, poorly fitted or top-dose-only effect, or effect the other way, or a change in a side signal; inactive = no such curve, though single readings can be large or run the other way; the % refers to the polarisation;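 note: polarization taken with two DNA probes labelled with fluorescein and Texas red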
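His-tagged ERG Ets domain (1 uM in the protein solution; 300mM KCl, 50mM Tris-HCl, 1mM EDTA, 1mM DTT, pH 7.5) received compound, then a probe mix of 5 nM fluorescein-DNA and 100nM Texas-615-DNA. Fluorescence polarization was read for both dyes.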
DRD3 agonist – activates the human D3 dopamine receptor | AID 652048 | P35462 | max activation, % | D3R DiscoveRx beta-arrestin cells, luminescence, 90 min | 0.58% of 410,000 active; in the data active = max activation above about 30%
Target sequence (P35462 whole entry, looked up): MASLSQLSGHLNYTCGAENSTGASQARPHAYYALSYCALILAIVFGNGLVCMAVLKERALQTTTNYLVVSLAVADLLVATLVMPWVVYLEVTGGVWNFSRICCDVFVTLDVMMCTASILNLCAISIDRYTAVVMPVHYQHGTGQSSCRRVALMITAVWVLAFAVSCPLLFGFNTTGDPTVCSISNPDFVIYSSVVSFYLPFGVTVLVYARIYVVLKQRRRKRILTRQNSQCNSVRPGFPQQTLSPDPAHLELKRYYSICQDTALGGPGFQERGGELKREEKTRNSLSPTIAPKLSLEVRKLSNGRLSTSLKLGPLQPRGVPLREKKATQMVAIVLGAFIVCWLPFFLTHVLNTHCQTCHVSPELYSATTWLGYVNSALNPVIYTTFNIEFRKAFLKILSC
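Cells at 1500/well, incubated overnight, then treated with pinned compounds (dopamine as control) for 90 min at 37 degrees C. DiscoveRx reagent added for 30 - 60 minutes at room temperature; luminescence read.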
D1 PAM – enhances dopamine response at the human D1 receptor; 0.036% of 360,000 active; AID 504651; potentiation, % at 10 µM; P21728; HEK293 TREx D1 cells, calcium flux, dopamine EC20 potentiation; in the data active = potentiation above about 30%
D1 ag – activates the human D1 dopamine receptor | P21728 | HEK293 T-REx D1 cells, calcium flux, agonist mode | activation, % at 2 µM | 1% of 360,000 active | AID 504660; in the data active = activation above about 30%
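Agonism was scored from calcium flux recorded over 180 s (1 read/s) after pintool compound addition, following a 10-cycle baseline. Cells were inducible force-coupled HEK293 TREx D1, plated overnight at 30 C and loaded with no-wash calcium dye.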
D3 antag – antagonists of human D3 dopamine receptor. P35462. D3R cells, DiscoveRx beta-arrestin luminescence, antagonist mode; hits give low values. max response, negative = inhibition, %. 2.5% of 360,000 active. AID 652054; in the data active = max response below about -50%; inconclusive = no clear call, values can overlap the other calls
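Cells plated overnight at 1500 cells/well, then exposed to library compounds with dopamine controls for 90 minutes at 37 degrees C. DiscoveRx reagent added for 30–60 minutes at room temperature; luminescence read, quantitative HTS format.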
Of the large screens only hits and unclear results are named; the others gave an inactive call; ! = not confirmed by another sample.

CN(CC(=O)Nc1cccc(F)c1)C(=O)c1cccnc1Sc1ccc(Cl)cc1	none
Cc1ccc(C(C(=O)NC(C)(C)C)N(CC2CCCO2)C(=O)CCC(=O)Nc2ccccn2)cc1 (stereo unspecified)	DRD3 agonist 48
N/C(=N\OC(=O)COc1ccc2ccccc2c1)c1ccccn1	D1 antag -53 (no result: ERG-DNA inh)
CCCOC(=O)c1ccc(NC(=O)CCC(=O)OCC)cc1	none
CCC(=O)N1Cc2cc(C(=O)Nc3nccs3)nc(-c3cccc(-c4ccccc4OC)c3)c2[C@H]1CCO	DRD3 agonist 60.9 (no result: D1 antag, ERG-DNA inh, D1 PAM, D1 ag)
CC(C)N(C)S(=O)(=O)c1ccc(NC(=O)C2=COCCO2)cc1	none (no result: D1 PAM)
CC1CCCN(c2ccc(C(=O)NCc3ccc4c(c3)OCO4)cc2[N+](=O)[O-])C1 (stereo unspecified)	none
COC(=O)C1=NN(C(=O)c2ccc(C)cc2)C(O)(c2ccc(Cl)cc2)C1 (stereo unspecified)	D1 ag 57, D3 antag inconclusive (no result: ERG-DNA inh)
COc1ccc(-c2cn3cc(C(F)(F)F)cc(Cl)c3n2)cc1	none
CN(c1cccc(Cl)c1)S(=O)(=O)c1cccc(C(=O)NN2CCOCC2)c1	D1 antag -37 (no result: D1 PAM)
Cc1ccc2c(CC(=O)Nc3ccc(S(=O)(=O)N4CCC(C)CC4)cc3)coc2c1	none (no result: D3 antag)
O=C(Nc1cccc(OCc2cc(=O)n3c4c(sc3n2)CCCC4)c1)c1ccc(F)cc1	D1 antag -31 (no result: D3 antag)
COc1cc(C(C)=O)ccc1OCC(O)CNCC1(N2CCCCC2)CCCCC1 (stereo unspecified)	none
Cc1ccc(Cl)cc1NC(=O)C1C2CCC(O2)C1C(=O)O (stereo unspecified)	D1 antag -35
Cn1c(=O)n(CC(=O)NCC2CCCO2)c(=O)c2c3c(sc21)COC(C)(C)C3 (stereo unspecified)	D1 antag -30
C#C[C@]1(O)CC[C@H]2[C@@H]3CCc4cc(OC)ccc4[C@H]3CC[C@@]21C	DRD3 agonist 30.0!
O=C(N/N=C\C=C\c1ccc2c(c1)OCO2)c1cccnc1	D1 antag -39
O=[N+]([O-])c1cccc(-c2cn3nc(-c4ccccc4)c(-c4ccccc4)nc3n2)c1	none
Cc1ccc(OCCCCN(C)Cc2ccccc2)c(Br)c1	D3 antag -54.6
Cc1cc2c3nonc3ccc2n1C	D1 antag -34
Cc1c(C(=O)NCC2CCCO2)sc2nc(-c3ccc(F)cc3)cn12 (stereo unspecified)	none
c1ccc(COc2ccccc2CNC23CC4CC(CC(C4)C2)C3)cc1	D1 ag 49
Cc1nnc(SCCn2c(N3CCC(C)CC3)nc3c2c(=O)[nH]c(=O)n3C)s1	D1 antag -60.0
COc1ccc(S(=O)(=O)N2CCC(NC(=O)C(Cc3cccc(OC)c3OC)NC(C)=O)CC2)cc1 (stereo unspecified)	none
c1ccc(-c2ccccc2OCCCN2CCCC2)cc1	D1 antag -38.9, D3 antag -71.1
CCN(CC)S(=O)(=O)c1cccc(-c2nnc(SCCCC(=O)c3ccc(F)cc3)o2)c1	D1 ag 34
O=C(Nc1ccc(F)cc1F)Nc1csc2ccccc12	D1 antag -33
CCC(CC)c1nnc(NC(=O)c2ccc3c(c2)OCO3)s1	none
Cc1ccc(N=Cc2cc3c(cc2[N+](=O)[O-])OCO3)cc1[N+](=O)[O-]	none (no result: D1 antag, D1 PAM, D1 ag)
CCCN(CC(=O)Nc1ccccc1C)C(=O)c1cccc(S(=O)(=O)N2CCN(c3ccccc3)CC2)c1	none
CCN(c1ccccc1)S(=O)(=O)c1ccc(OC)c(NC(=O)c2ccco2)c1	none (no result: D1 antag, ERG-DNA inh, D1 PAM, D1 ag)
COc1cccc(Nc2sc(C(=O)c3ccc(Cl)cc3)c(N)c2C(=O)NCc2ccc(C)cc2)c1	none (no result: D3 antag)
CCC(SC1=NCCS1)C(=O)Nc1nnc(-c2ccccc2OC)s1 (stereo unspecified)	none
CCN1CCN(S(=O)(=O)c2ccc(Cl)c(C(=O)Nc3cc(Cl)ccc3N3CCOCC3)c2)CC1	D1 antag -40
COc1ccc(CNC(=O)c2c(O)c3ccccc3n(C)c2=O)cc1	none
CN(C)CC/C=C1/c2ccccc2CSc2ccccc21	none (no result: D1 antag, ERG-DNA inh, D1 PAM, D1 ag, D3 antag)
O=c1cc2oc3cc(O)c(O)cc3c(-c3ccccc3O)c-2cc1O	D1 ag 46
COc1cc(COC(=O)c2cnc(C)cn2)c(OC)cc1Br	none
